sEH activator: increases human soluble epoxide hydrolase activity; purified human sEH enzymatic activity, activator screen; activation, % at 2 µM; 91,000 compounds, 0.04% hits; in the data active = activation above about 37%
Cav32 inh: inhibitors of human Cav3.2 T-type calcium channel; O95180; Cav3.2-expressing cells, Fluo-4 calcium fluorescence FDSS; hits give low values; B-score at 10 µM; 100,000 compounds, 4% hits; AID 449739;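 active = single-dose well whose peak fluorescence ratio is a statistical outlier from its plate by either plate-standardised score or position-corrected B-score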
PostGolgi ctrl: growth of the yeast control strain, post-Golgi counter-screen | efflux-deficient yeast background strain, growth absorbance A615, 16 h | 98,000 compounds, 5% hits | inhibition, % at 10 µM
sEH inhibitor: inhibitors of human soluble epoxide hydrolase. P34913. recombinant human sEH enzymatic activity assay. inhibition, % at 2 µM. 91,000 compounds, 0.34% hits. AID 707; in the data active = inhibition above about 80%
PostGolgi yeast: growth inhibition of a yeast mutant, post-Golgi transport screen; 98,000 compounds, 0.9% hits; inhibition, % at 10 µM; AID 739; post-Golgi transport phenotypic cell assay;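 note: yeast cells grown in 1536-well plates; yeast grown about 18 h at 30C before absorbance read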
Starred values were filed as active, the others as inactive; x = no result given. Most compounds without a hit are left out; they make up all but 7.8% or so of the library. Cut-off read from the data, not from the text of the source, unless noted: active = inhibition above about 30%; inactive = the rest.

SMILES	sEH activator	Cav32 inh	PostGolgi ctrl	sEH inhibitor	PostGolgi yeast
CC(NC(=O)Nc1nnc(C(F)(F)F)s1)(C(F)(F)F)C(F)(F)F	-0.9	-7.7*	16.5	0.6	3.8
CCOC(=O)c1cncc(NC(=O)c2ccccc2)c1	1.4	0.459	-1.1	-1.9	4.3
CSc1nc(N)nc(SCCS(=O)(=O)c2ccc(Cl)cc2)c1C#N	-7.6	-0.516	57.6*	10.3	1.8
COc1ccccc1NC(=O)Cc1noc(CSc2cc(C)c3ccccc3n2)n1	-2.5	-6.95*	17.8	5.2	4.0
COc1cccc(N(C(=O)Cn2nnc(-c3ccc(C)cc3)n2)C(C(=O)NC(C)(C)C)c2c[nH]c3ccccc23)c1 (centres undefined)	-6.1	-5.61*	6.3	8.2	0.7
CC(=O)Nc1cccc(Oc2nc(C)cc(C)c2C#N)c1	-5.0	0.331	32.4*	4.1	-4.5
O=C(CN1CCN(C(c2ccccc2)c2ccccc2)CC1)NC(=O)NCc1ccco1	-1.1	-5.1*	36.3*	0.7	4.9
COc1ccc(CNc2nc3nc(-c4ccccc4)cc(=O)n3[nH]2)cc1OC	-0.4	-0.214	0.8	3.6	7.0
c1ccc2c(c1)CC1(CCCCC1)n1nnnc1-2	3.3	0.17	x	-0.4	x
NC(=O)CC1NC(=O)c2cc([N+](=O)[O-])cc(I)c2OCCC(C(N)=O)NC(=O)[C@@H]2CCCN2C1=O (some centres undefined)	x	0.321	x	x	x
COCCCNc1nc2ccccc2nc1NS(=O)(=O)c1cccs1	10.1	-0.0146	15.9	-8.2	13.3
COc1cccc(/C=N/NC(=O)CSCC(=O)Nc2ccccc2)c1O	14.1	-1.49	6.0	-16.1	1.2
CCOC(=O)C(C#N)(Cc1cc(OC)cc(OC)c1)Cc1cc(OC)cc(OC)c1	x	-2.17	x	x	x
Cn1c(=O)c2c(nc(N3CCc4ccccc4C3)n2Cc2ccccc2F)n(C)c1=O	8.9	-3.74	47.2*	-7.5	8.8
COCCCNC(=O)C(C#N)c1nc2ccccc2nc1N1CCN(Cc2ccccc2)CC1 (centres undefined)	x	-8.99*	16.4	x	5.3
Cc1cc(C)nc(NC(=O)CSc2nn(C)c(=S)s2)n1	-9.7	0.409	-5.5	9.0	39.8*
Cc1nc(Nc2nc(=O)c3ccccc3n2C)nc2c(C)cccc12	4.7	x	x	-1.9	x
COc1ccc(CC(=O)NC2CCN(Cc3nnnn3C(C)(C)C)CC2)cc1OC	-13.9	-0.976	-1.7	14.9	-0.6
COc1ccc(-n2c(COc3cccc4ccccc34)nnc2SCC(=O)NCc2ccco2)cc1	0.9	-2.58	13.8	-3.9	13.8
CCOc1ccc(-n2cnnn2)cc1S(=O)(=O)Nc1c(C)cccc1C	3.4	0.0251	42.2*	0.2	-1.1
CCC(C)(NC(=O)c1cccc(N2C(=O)CSC2c2ccccc2)c1)C(=O)Nc1ccccc1C (centres undefined)	3.0	-5.13*	8.2	-0.4	-8.1
Cc1ccccc1NS(=O)(=O)c1cccc(-c2nnc(-c3ccccc3)o2)c1	-11.9	-0.427	0.9	12.3	-10.7
O=C1C(Cl)=C(NCC2CCCO2)C(=O)N1CCc1ccccc1 (centres undefined)	-4.9	-1.09	14.7	5.5	10.1
O=C(N1CCOCC1)N1CCN(C(=O)N2CCOCC2)CC1	10.1	x	x	-7.6	x
CN(Cc1ccccc1)C(=O)CSc1nnc(-c2ccco2)n1-c1ccccc1	9.9	-0.258	2.3	-11.4	13.0
SMILES	sEH activator	Cav32 inh	PostGolgi ctrl	sEH inhibitor	PostGolgi yeast
C=CCOC(=O)C(C#N)c1nc2ccccc2nc1N1CCN(Cc2ccccc2)CC1 (centres undefined)	x	0.0113	8.2	x	-6.4
O=C(NCc1ccco1)c1cnn2c1NC(c1ccccc1)CC2C(F)(F)F (centres undefined)	2.5	0.603	2.5	-0.8	-6.4
O=C(CN1C(=O)NC2(CCCCCC2)C1=O)N1CCN(S(=O)(=O)c2ccc(Cl)cc2)CC1	x	0.121	0.0	x	3.2
Cc1csc(NC(=O)CSc2nc3ccccc3s2)n1	-0.1	-7.01*	-0.5	-1.0	12.8
CCCCc1nc(NCCNC(=O)c2ccccc2)c(C#N)c2c1CSC(C)(C)C2	-8.9	-4.5*	98.5*	8.1	15.4
CC1CN(S(=O)(=O)c2ccc(NC(=O)CCN3C(=O)c4ccccc4C3=O)cc2)CC(C)O1 (centres undefined)	-34.5	x	-3.1	34.6	3.8
Clc1ccccc1-c1nnn(Cc2ccc(-c3nn[nH]n3)cc2)n1	-6.2	-4.85*	-1.9	7.5	4.9
O=C(NCc1ccco1)c1ccc2c(c1)C(=O)N(Cc1ccccc1)C2=O	-0.5	-4.74*	44.2*	-1.3	-4.1
CO/N=C/c1ccc(Sc2ccccc2)c([N+](=O)[O-])c1	-9.7	-0.31	6.5	10.9	2.2
